Several values for one entry are separate records, joined by “and”; a condition that tells them apart may be missing. Equal entries are not always repeated. Records with an inconclusive call do not appear. Activity calls are given as the source filed them. Unless noted, calls come from the whole dose curve; as a rule, active = well fitted curve in the direction sought with a large enough effect; inconclusive = small, poorly fitted or top-dose-only effect, or another doubt; inactive = no such curve, though single readings can be large; an effect the other way counts as inactive or inconclusive.
Key:
[1] = Cell Viability - MRC5 (AID 434; calls by dose curve;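 note: potency is the fitted concentration of half-maximal effect; cells exposed to compound for 40 hours at 37 °C; potency reflects cytotoxicity seen as loss of intracellular ATP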); conditions: MRC5 lung fibroblast viability, qHTS
Procedure, shortened: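 AC50 values come from Hill-equation fits of intracellular ATP loss, measured by CellTiter-Glo luminescence. Normal lung fibroblasts (MRC5) had 40 hr compound treatment at 37 C, normalized between DMSO and 100 uM tamoxifen.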

[2] = Cell Viability - H-4-II-E (AID 543);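 note: cells exposed to compound for 40 hours; % is set by controls: 0 for no effect and ±100 for the full control effect; nearly all actives have a fitted effect of over 35% in size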
Procedure, shortened: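 CellTiter-Glo luminescence (intracellular ATP) measured after 40 h compound exposure at 37 °C in H-4-II-E rat hepatoma cells seeded at 1500/well. Values are AC50s fitted with the standard Hill equation.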

[3] = Cellular Toxicity (caspase-3) Hek293 (AID 664);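 note: cells exposed to compound for 16 h at 37 °C before readout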
Procedure, shortened: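 Concentration-response qHTS: caspase 3/7 activation measured by luminescent aminoluciferin substrate cleavage after 16 h compound exposure of Hek 293 cells. AC50 from Hill equation, with DMSO as basal and 100 uM tamoxifen as 100%.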

[4] = MultiTox-Fluor Cytotoxicity Assay - LYMP1-002 - Live Cells (AID 955);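 note: cells exposed to compound for 16 hours; % is set by controls: 0 for no effect and ±100 for the full control effect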
Procedure, shortened: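 After 16 h compound exposure at 37 C, live LYMP1-002 lymphoblastoid cells (2500/well) were quantified by cleavage of cell-permeant GF-AFC substrate, read at 405/510 nm after 60 min. Concentration-response fitted with Hill equation for AC50.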

[5] = Cell Viability - LYMP2-005 (AID 967);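 note: plate controls were DMSO only for no effect and 92 µM tetraoctylammonium bromide control for full effect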
Procedure, shortened: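 qHTS viability screen in LYMP2-005 cells: 24 h at 37 C with compound, ATP luminescence via CellTiter-Glo, AC50 from Hill curves.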

[6] = Cell Viability - LYMP2-011 (AID 969);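 note: 0% = DMSO only and full inhibition = 92 µM tetraoctylammonium bromide; nearly all actives have a fitted effect of over 60% in size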
Procedure, shortened: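 Cytotoxicity qHTS with ATP content as read-out: lymphoblastoid cells (2500/well) exposed to compound for 24 h at 37 C, then luciferase luminescence measured. Concentration-response data fitted with the standard Hill equation to give AC50.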

[7] = Cell Viability - LYMP2-013 (AID 970);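 note: 0% = DMSO only and full inhibition = tetraoctylammonium bromide control; nearly all actives have a fitted effect of over 55% in size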
Procedure, shortened: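 qHTS cytotoxicity: ATP-dependent luminescence (CellTiter-Glo, 30 min room temperature) read after 24 h compound exposure at 37 C of 2500 LYMP2-013 lymphoblastoid cells per well. Concentration-response fitted with Hill equation to give AC50.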

[8] = Cell Viability - LYMP1-002 - Assay at 40 hr (AID 994);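 note: 0% = DMSO only and full inhibition = 92 µM tetraoctylammonium bromide; nearly all actives have a fitted effect of over 60% in size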
Procedure, shortened: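 Cytotoxicity was read as loss of cellular ATP (CellTiter-Glo luminescence) after 40 hr compound exposure at 37 C of 2500 LYMP1-002 lymphoblastoid cells per well. Concentration-response data were fitted with the standard Hill equation to give AC50.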

[9] = target: Bile acid receptor (Homo sapiens) (UniProt Q96RI1); assay: qHTS assay for small molecule antagonists of farnesoid X receptor signaling (AID 588526; calls by dose curve; note: % is set by controls: 0 for no effect and ±100 for the full control effect)
Bile acid receptor (Homo sapiens), sequence (Q96RI1 whole entry, looked up): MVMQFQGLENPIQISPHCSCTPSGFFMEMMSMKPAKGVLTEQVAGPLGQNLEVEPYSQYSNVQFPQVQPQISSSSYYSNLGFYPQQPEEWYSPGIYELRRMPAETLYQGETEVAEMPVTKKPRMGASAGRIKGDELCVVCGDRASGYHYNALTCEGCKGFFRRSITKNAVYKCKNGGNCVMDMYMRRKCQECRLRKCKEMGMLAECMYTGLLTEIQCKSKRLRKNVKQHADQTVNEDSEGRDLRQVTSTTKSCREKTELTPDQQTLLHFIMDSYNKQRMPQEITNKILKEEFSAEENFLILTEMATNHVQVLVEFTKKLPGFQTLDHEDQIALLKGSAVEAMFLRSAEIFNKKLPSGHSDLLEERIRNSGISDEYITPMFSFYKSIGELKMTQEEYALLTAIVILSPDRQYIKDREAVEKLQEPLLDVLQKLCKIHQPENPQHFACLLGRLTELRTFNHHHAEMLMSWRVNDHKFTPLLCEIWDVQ
Procedure, shortened: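 Beta-lactamase reporter antagonist mode: HEK293T FXR-UAS-bla cells, titrated compound, CDCA stimulation, 16 h 37 C, CCF4 dye 2 h RT. Data normalized to CDCA 50 uM and DMSO; Hill-fit IC50.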

[10] = target: Peroxisome proliferator-activated receptor delta (Homo sapiens) (UniProt Q03181); assay: qHTS assay for small molecule agonists of peroxisome proliferator-activated receptor delta signaling (AID 588534; calls by dose curve;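 note: 0% = DMSO basal wells and 100% = positive control agonist at 10 µM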)
Peroxisome proliferator-activated receptor delta (Homo sapiens), sequence (Q03181 whole entry, looked up): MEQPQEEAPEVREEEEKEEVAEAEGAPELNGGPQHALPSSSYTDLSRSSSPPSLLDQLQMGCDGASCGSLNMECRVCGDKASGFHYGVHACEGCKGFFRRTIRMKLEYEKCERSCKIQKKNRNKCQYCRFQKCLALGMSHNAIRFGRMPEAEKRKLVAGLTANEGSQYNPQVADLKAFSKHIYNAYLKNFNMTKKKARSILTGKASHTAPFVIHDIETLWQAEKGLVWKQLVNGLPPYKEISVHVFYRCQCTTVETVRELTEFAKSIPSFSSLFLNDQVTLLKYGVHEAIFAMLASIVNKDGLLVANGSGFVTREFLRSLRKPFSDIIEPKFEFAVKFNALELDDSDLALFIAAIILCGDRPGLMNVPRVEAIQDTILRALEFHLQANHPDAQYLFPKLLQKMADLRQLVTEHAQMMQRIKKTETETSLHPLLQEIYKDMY
Procedure, shortened: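 Agonist-mode beta-lactamase reporter readout (CCF4 dye, 2 h at RT) after 18 h at 37 °C exposure to a titration; Hill-equation fitting gave EC50 and maximal response.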

[11] = target: Peroxisome proliferator-activated receptor gamma (Homo sapiens) (UniProt P37231); assay: qHTS assay for small molecule antagonists of peroxisome proliferator-activated receptor gamma signaling (AID 588537; active = well fitted inhibition curve with a large enough effect in the signal ratio, with a control signal flat, not every such curve was filed as active; the % refers to the signal ratio;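 note: reporter cells co-stimulated with 50 nM rosiglitazone agonist during compound treatment; % of control where 0% means no effect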)
Peroxisome proliferator-activated receptor gamma (Homo sapiens), sequence (P37231 whole entry, looked up): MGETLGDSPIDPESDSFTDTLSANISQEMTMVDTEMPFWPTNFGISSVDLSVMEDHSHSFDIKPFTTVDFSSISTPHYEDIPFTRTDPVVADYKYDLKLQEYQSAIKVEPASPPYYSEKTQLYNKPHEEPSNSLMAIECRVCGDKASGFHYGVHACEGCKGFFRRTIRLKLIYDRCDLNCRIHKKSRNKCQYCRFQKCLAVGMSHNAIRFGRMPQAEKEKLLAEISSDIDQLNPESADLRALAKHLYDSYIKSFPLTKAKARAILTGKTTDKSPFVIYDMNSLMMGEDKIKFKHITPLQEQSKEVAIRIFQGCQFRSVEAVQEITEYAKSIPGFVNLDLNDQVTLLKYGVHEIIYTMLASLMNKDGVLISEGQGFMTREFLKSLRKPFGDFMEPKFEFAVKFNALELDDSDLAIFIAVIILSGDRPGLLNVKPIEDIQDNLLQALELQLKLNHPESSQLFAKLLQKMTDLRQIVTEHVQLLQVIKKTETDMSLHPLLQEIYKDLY
Procedure, shortened: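 Antagonist-mode β-lactamase reporter screen run as a titration series. HEK293 PPARγ-UAS-bla cells are stimulated with rosiglitazone (50 nM final) for 16 h, then CCF4 is read at 460/530 nm. Data are scaled between DMSO and rosiglitazone and fitted to the Hill equation.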

[12] = qHTS assay for small molecule activators of the nuclear factor-kappa B (NF-kB) signaling pathway (AID 651749; active = well fitted activation curve with a large enough effect in the signal ratio; the % refers to the signal ratio; note: % of control where 0% means no effect); conditions: NF-kB-bla ME-180 cells, beta-lactamase FRET ratio, 16 h; activation: active compounds read high
Procedure, shortened: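 Activation measured after 16 hr compound treatment at 37C, 5% CO2, of 2,000 ME-180 cells/well stably expressing an NF-kB response element–driven beta-lactamase reporter, via FRET-disruption fluorescence.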

[13] = Cell Viability - SH-SY5Y (AID 544); conditions: SH-SY5Y neuroblastoma cell viability; viability change, negative = cytotoxic: at 92.2 µM (top of the series);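 note: cells exposed to compound for 40 hours; 0% = DMSO alone and -100% = 100 µM tamoxifen; nearly all actives have a fitted effect of over 55% in size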
Procedure, shortened: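 Cytotoxicity measured via ATP-dependent luciferase luminescence (CellTiter-Glo) following 40 h, 37 °C exposure of 1500 SH-SY5Y cells per well. Concentration-response data were fitted with the standard Hill equation to give AC50.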

[14] = Cellular Toxicity (caspase-3) N2a (AID 665); conditions: N2a cells, luminescence, normalized: DMSO 0%, 10 µM staurosporine 100%; at 92.2 µM (top of the series);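 note: compound exposure lasted 16 h at 37 °C before readout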
Procedure, shortened: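 Caspase-3/7 activation measured as luminescence from Caspase-Glo reagent (1 h, room temperature) after 16 h compound exposure of mouse N2a cells. AC50 values from Hill-equation concentration-response, scaled between DMSO and 10 uM staurosporine.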

[15] = Cell Viability - LYMP2-015 (AID 971);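 note: 0% = DMSO only and full effect = 92 µM tetraoctylammonium bromide; nearly all actives have a fitted effect of over 55% in size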
Procedure, shortened: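 Cytotoxicity readout: decrease in intracellular ATP (CellTiter-Glo luminescence) in 2500 LYMP2-015 lymphoblastoid cells/well after 24 h compound exposure at 37 C. Concentration-response data fitted with the standard Hill equation to give AC50.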

[16] = Cell Viability - LYMP2-023 (AID 975);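 note: cellular ATP measured by luciferase luminescence as viability proxy; plate controls were DMSO only for no effect and 92 µM tetraoctylammonium bromide control for full effect; nearly all actives have a fitted effect of over 55% in size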
Procedure, shortened: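 Intracellular ATP, read by CellTiter-Glo luminescence, reports viability after 24 hr compound exposure at 37 C. 2500 lymphoblastoid cells/well (LYMP2-023) seeded 5 hr beforehand; Hill fits give AC50; positive control tetraoctylammonium bromide.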

[17] = target: Voltage-gated inwardly rectifying potassium channel KCNH2 (Homo sapiens) (UniProt Q12809); assay: qHTS Assay for Small Molecule Inhibitors of the Human hERG Channel Activity (AID 588834);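 note: U2OS cells transduced with hERG by BacMam; top concentration of the series differs between compounds; % is set by controls: 0 for no effect and ±100 for the full control effect; lower thallium flux fluorescence means stronger hERG block; nearly all actives have a fitted effect of over 50% in size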
Voltage-gated inwardly rectifying potassium channel KCNH2 (Homo sapiens), sequence (Q12809 whole entry, looked up): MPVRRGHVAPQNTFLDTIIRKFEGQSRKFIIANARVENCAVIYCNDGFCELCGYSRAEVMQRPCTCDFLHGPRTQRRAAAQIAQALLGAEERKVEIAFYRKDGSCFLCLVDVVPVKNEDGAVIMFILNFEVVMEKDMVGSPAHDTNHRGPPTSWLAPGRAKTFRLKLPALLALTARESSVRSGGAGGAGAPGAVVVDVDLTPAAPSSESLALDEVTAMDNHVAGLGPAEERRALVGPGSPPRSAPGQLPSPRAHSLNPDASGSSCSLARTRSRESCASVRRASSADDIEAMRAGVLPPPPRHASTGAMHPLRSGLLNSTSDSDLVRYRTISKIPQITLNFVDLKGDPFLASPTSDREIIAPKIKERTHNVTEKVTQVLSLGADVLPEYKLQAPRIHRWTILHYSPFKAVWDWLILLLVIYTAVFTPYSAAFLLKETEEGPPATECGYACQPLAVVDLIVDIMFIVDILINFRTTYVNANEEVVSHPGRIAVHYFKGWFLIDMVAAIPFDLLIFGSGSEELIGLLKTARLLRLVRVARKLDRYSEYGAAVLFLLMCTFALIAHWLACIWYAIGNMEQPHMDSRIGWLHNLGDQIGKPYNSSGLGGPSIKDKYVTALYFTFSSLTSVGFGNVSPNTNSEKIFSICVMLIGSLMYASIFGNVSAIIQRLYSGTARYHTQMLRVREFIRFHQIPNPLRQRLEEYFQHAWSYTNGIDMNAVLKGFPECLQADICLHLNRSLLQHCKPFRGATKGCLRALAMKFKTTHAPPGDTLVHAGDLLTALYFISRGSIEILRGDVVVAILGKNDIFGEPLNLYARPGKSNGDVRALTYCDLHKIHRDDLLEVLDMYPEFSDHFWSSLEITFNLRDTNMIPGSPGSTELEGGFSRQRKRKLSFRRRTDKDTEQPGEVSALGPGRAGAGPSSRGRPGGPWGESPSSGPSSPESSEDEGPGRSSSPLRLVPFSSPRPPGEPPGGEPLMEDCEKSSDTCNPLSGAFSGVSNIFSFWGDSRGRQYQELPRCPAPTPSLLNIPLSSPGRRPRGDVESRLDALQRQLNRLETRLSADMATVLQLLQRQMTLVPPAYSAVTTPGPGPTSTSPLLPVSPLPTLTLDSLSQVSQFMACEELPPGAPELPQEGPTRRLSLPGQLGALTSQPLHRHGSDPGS
Procedure, shortened: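 Cells were infected with hERG-BacMam virus for 4 hrs at room temperature, grown overnight, then seeded at 2000/well. After dye loading and roughly 10 min compound treatment, thallium influx was triggered and fluorescence recorded.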

[18] = qHTS assay for small molecule agonists of the antioxidant response element (ARE) signaling pathway (AID 651741; active = well fitted activation curve with a large enough effect in the signal ratio; the % refers to the signal ratio; note: potency is the fitted concentration of half-maximal effect; for activation: % of control where 0% means no effect)
Procedure, shortened: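 Beta-lactamase reporter under ARE control in HepG2 cells, 2,000 per well, was induced by 16 h compound treatment at 37 C. Read-out was fluorescence from LiveBLAzer B/G FRET substrate after 2 h at room temperature.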

[19] = target: Thyroid hormone receptor beta (Homo sapiens) (UniProt P10828); assay: qHTS assay for small molecule agonists of thyroid hormone receptor beta signaling (AID 588545; calls by dose curve)
Thyroid hormone receptor beta (Homo sapiens), sequence (P10828 whole entry, looked up): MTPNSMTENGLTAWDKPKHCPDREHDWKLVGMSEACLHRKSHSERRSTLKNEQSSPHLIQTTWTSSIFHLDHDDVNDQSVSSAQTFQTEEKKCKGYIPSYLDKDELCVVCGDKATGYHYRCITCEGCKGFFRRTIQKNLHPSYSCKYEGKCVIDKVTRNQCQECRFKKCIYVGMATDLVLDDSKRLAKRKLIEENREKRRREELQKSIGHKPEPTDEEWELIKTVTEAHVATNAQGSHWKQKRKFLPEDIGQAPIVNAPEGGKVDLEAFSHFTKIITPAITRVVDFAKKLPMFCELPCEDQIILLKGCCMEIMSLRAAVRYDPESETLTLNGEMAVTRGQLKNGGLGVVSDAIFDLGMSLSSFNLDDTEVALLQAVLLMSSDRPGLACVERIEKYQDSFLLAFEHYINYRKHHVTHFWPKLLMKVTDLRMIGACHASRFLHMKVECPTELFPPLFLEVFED
Procedure, shortened: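 Agonist-mode beta-lactamase reporter assay, HEK 293 cells, 2% charcoal/dextran FBS; cells plated 4 hrs, compound 18 hrs at 37 C, CCF4 2 hrs RT. Normalized to 10 nM T3 (100%) and DMSO (0%); Hill fit gives EC50, efficacy.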

C=C(C)C(=O)OCC1CO1 (stereo not drawn)
inactive: Potency [1] > 92 µM | Potency [2] | outcome [3] | outcome [4] | Potency [5] | Potency [6] | Potency [7] | Potency [8] | outcome [9] | outcome [10] | Potency [11] | activation [12] 0.768%

Clc1nc(Cl)nc(Cl)n1
inactive: Potency [1] > 92 µM | Potency [2] | caspase-3 activation [14] 1.31% | outcome [4] | Potency [6] | Potency [15] | Potency [16] | Potency [8] | Potency [17] | Potency [18] | activation [12] 0.499% and 0.444%
active: viability change, negative = cytotoxic [13] -96.5%

CC(C)(C)OOC(C)(C)C
inactive: Potency [1] > 92 µM | Potency [2] | outcome [3] | Potency [6] | Potency [7] | Potency [15] | Potency [8] | outcome [9] | outcome [10] | outcome [19] | Potency [18] | activation [12] 1.21%

C=C(Cl)Cl
inactive: Potency [1] > 92 µM | Potency [2] | outcome [3] | caspase-3 activation [14] 1.75% | Potency [6] | Potency [7] | Potency [16] | Potency [11] | outcome [19] | Potency [18]

C=CCOC(C)=O
inactive: Potency [13] | outcome [3] | caspase-3 activation [14] -3.6% | Potency [5] | Potency [8] | outcome [9] | Potency [18] | activation [12] -0.256%

CC(O)CCl (stereo not drawn)
inactive: Potency [1] > 92 µM | Potency [13] | caspase-3 activation [14] 3.17% | outcome [4] | Potency [5] | Potency [6] | Potency [15] | Potency [8] | outcome [9] | outcome [10] | Potency [11] | outcome [19] | activation [12] 1% and -0.134%
active: Potency [18] 54.5 µM

O=C(Cl)C(Cl)(Cl)Cl
inactive: Potency [2] | Potency [13] | outcome [3] | caspase-3 activation [14] 0.525% | Potency [6] | Potency [15] | Potency [16] | outcome [9] | outcome [19] | Potency [17] | Potency [18] | activation [12] -1.07%

CCOP(=S)(OCC)SCSC(C)(C)C
inactive: Potency [2] | Potency [13] | Potency [5] | outcome [10] | Potency [11] | Potency [18]

C=CC(=O)OCC
inactive: Potency [1] > 92 µM | Potency [2] | caspase-3 activation [14] -1.92% | outcome [4] | Potency [5] | Potency [6] | Potency [7] | Potency [16] | outcome [9] | Potency [11] | outcome [19] | Potency [17] | Potency [18]

C=CC(N)=O
inactive: Potency [2] | Potency [13] | outcome [3] | outcome [4] | Potency [5] | Potency [6] | Potency [15] | outcome [10] | Potency [18] | activation [12] -0.549% and 0.0148% and 0.73%

OCC1CO1 (stereo not drawn)
inactive: outcome [3] | Potency [6] | Potency [7] | outcome [9] | outcome [10] | Potency [11] | outcome [19] | Potency [17] | Potency [18]

Source: PubChem BioAssay (NCATS)
